Measurements from PubChem BioAssay AID2289 (National Center for Advancing Translational Sciences (NCATS), 2010).
In all, about 340,000 compounds went through this assay and about 3,300 (0.97%) were called active. About 9% were inconclusive and are not listed. Calls come from the whole dose curve; as a rule, active = well fitted inhibition curve with a large enough effect; inconclusive = small, poorly fitted or top-dose-only effect, or effect the other way; inactive = flat fitted curve, though single readings scatter. The list shows a part of the results.

Test: qHTS Assay for Modulators of miRNAs and/or Inhibitors of miR-21; note: nearly all actives have a fitted effect of over 55% in size
Details: HeLa miR-21-FLuc reporter, luciferase luminescence, 48 h; actives lower the signal
Method in brief: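 Compounds were titrated across several concentrations (up to approximately 40 uM) and incubated 48 hours with HeLa miR-21-FLuc reporter cells (miR-21 target sequence downstream of FLuc, endogenous miR-21). Readout was firefly luciferase luminescence after lytic detection reagent.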
Potency is the fitted concentration of half-maximal effect.

Potency, active:
COc1ccc(CNC(=O)c2ccc3c(c2)nc2n3CCCCC2)cc1 4.65 µM
CCOc1ccc(CNC(=O)c2ccc3c(c2)nc2n3CCCCC2)cc1 2.07 µM
COc1ccc(N=C2C(=Nc3ccc(OC)cc3)N(c3ccccc3)C(=S)N2C(=O)c2ccc(Cl)cc2)cc1 5.21 µM
CCc1ccc(-c2csc(NC(=O)Oc3ccccc3)n2)cc1 3.69 µM
COc1ccc(-c2csc(NC(=O)COC(=O)c3ccco3)n2)cc1 3.69 µM
CCc1ccc(-c2csc(NC(=O)COC(=O)CCc3nc4ccccc4s3)n2)cc1 2.07 µM
Cc1nc(N)sc1N=Nc1ccc(F)cc1 4.65 µM
Cc1nc(N)sc1N=Nc1ccccc1C(F)(F)F 5.21 µM
Cc1nc(N)sc1N=Nc1ccc(Br)cc1 0.736 µM
COCCN(CCOC)c1ncnc2c1cnn2-c1ccc(Cl)cc1 7.36 µM
CCN(c1ccccc1)c1ncnc2c1cnn2-c1ccccc1 7.36 µM
Cc1cccc(-n2ncc3c(N(CCO)CCO)ncnc32)c1 5.21 µM
CCCCN(c1ccccc1)c1ncnc2c1cnn2-c1ccc(Cl)cc1 5.85 µM
CC(=O)N1CCn2c3ccc(C)cc3c3cccc1c32 14.7 µM
Cc1ccc2c(c1)c1cccc3c1n2CCN3CCC(N)=O 6.56 µM
CC(C)(C)c1ccc(OCc2nc(-c3ccccn3)no2)c(Br)c1 1.65 µM
Clc1ccc(OCc2nc(-c3ccncc3)no2)c(Br)c1 1.65 µM
Clc1cc(Cl)c(OCc2nc(-c3ccccn3)no2)cc1Cl 0.736 µM
CC(Oc1ccc(Cl)cc1Cl)c1nc(-c2ccccn2)no1 (stereo not given) 6.56 µM
Nc1cnc(Nc2ccc(Br)cc2)nc1N 11.7 µM
Cc1ccc2c(c1)-c1nc3ccccc3cc1C2=NC1CCCCC1 0.656 µM
CCCCn1cnc2c(sc3nc4c(cc32)CSC(C)(C)C4)c1=O 0.585 µM
CC(C)CCn1cnc2c(sc3nc4c(cc32)CSC(C)(C)C4)c1=O 0.293 µM
COc1cccc(NC(=O)COc2ccc(C)cc2)c1 7.36 µM
NC(=O)c1ccccc1NC(=O)COc1ccc(Cl)cc1 4.65 µM
COc1ccc(C(=O)COc2ccccc2C#N)cc1 4.65 µM
O=C(COc1ccccc1)Nc1ccc(Cl)cc1Cl 5.85 µM
Cc1ccc(OCC(=O)Nc2ccccc2C(N)=O)cc1 1.17 µM
COC(=O)c1ccc(OCC(=O)c2cccc(OC)c2)cc1 10.4 µM
Cc1sc2c(c1C)C(=O)NC(c1ccccc1F)N2 (stereo not given) 7.36 µM
COc1ccc(OCCOc2ccccc2[N+](=O)[O-])cc1 6.56 µM
Cc1ccc(OCCOc2cccc(Br)c2)c([N+](=O)[O-])n1 6.56 µM
Cc1ccc(OCCOc2ccc(Br)cc2)c([N+](=O)[O-])n1 5.85 µM
COc1ccc(OCCOc2ccc(C)nc2[N+](=O)[O-])cc1 13.1 µM
O=C(O)c1cccc(-c2nnn(Cc3ccccc3Cl)n2)c1 0.414 µM
O=C(O)c1cccc(-c2nnn(Cc3ccccc3)n2)c1 2.33 µM
CC(C)(C)c1ccc(C(=O)NCCC(=O)N2CCCC2)cc1 2.33 µM
COc1ccc(CNC(=O)c2ccc(C(C)(C)C)cc2)cc1 5.85 µM
CC(C)(C)c1ccc(C(=O)NCc2ccccc2)cc1 14.7 µM
CCCc1nn(C)c(C(=O)Nc2ccc3ccccc3c2)c1Cl 7.36 µM
CCCc1nn(C)c(C(=O)Nc2cccc(C)c2)c1Cl 5.21 µM
CCCc1nn(C)c(C(=O)Nc2cccc(Cl)c2)c1Cl 7.36 µM
CCCc1nn(C)c(C(=O)Nc2ccccc2)c1Cl 1.85 µM
CCC1CN(C(=O)Nc2cccc3c2CCCC3)c2cc(C)ccc2O1 (stereo not given) 7.36 µM
COc1ccc(/C=C/c2nc3ccccc3n2Cc2ccc(OC)c(OC)c2)cc1 1.47 µM
C/C(=N\NC(=O)OC(C)(C)C)c1ccccc1Br 14.7 µM
CCOC(=O)c1cnn2c(C)cc(-c3ccc(F)cc3)nc12 4.14 µM
O=C(O)c1ccc(S(=O)(=O)c2ccc3c(c2)C(=O)N(NC(=O)c2ccccc2)C3=O)cc1 4.14 µM
COc1ccc(-c2cc(C(=O)N3CCCCC3)no2)cc1OC 7.36 µM
COc1ccc(-c2cc(C(=O)N3CCCCCC3)no2)cc1OC 16.5 µM
COc1ccc(-c2cc(C(=O)N3CCCC3)no2)cc1OC 5.85 µM
Cc1csc(NC(=O)/C=C/c2ccc(C)o2)n1 5.21 µM
Cc1ccc(/C=C/C(=O)Nc2ncc(C)s2)o1 1.04 µM
CCOC(=O)C(C)On1c(-c2ccc(Cl)cc2)nc2ccc([N+](=O)[O-])cc21 (stereo not given) 3.69 µM
O=C(Nc1ccccc1-c1ccccc1)c1cnccn1 13.1 µM
Cc1ccc(NC(=O)c2cnccn2)c(Br)c1 5.85 µM
Cn1ccc(C(=O)Nc2ccc(Br)cc2Br)n1 0.521 µM
O=C(Nc1ccccc1-c1ccccc1)c1ccc(=O)[nH]n1 14.7 µM
CCc1ccc2nc(N(Cc3cccnc3)C(C)=O)sc2c1 16.5 µM
O=C(c1ccc2c(c1)OCCO2)N(Cc1cccnc1)c1nc2ccc(F)cc2s1 4.14 µM
CN(C)CCCN(C(=O)c1sc2ccccc2c1Cl)c1nc2ccc(F)cc2s1 9.27 µM
CN(C)CCCN(C(=O)c1ccc2c(c1)OCCO2)c1nc2ccccc2s1 18.5 µM
Cc1cc(C)nc(SCc2csc(-c3ccccc3)n2)n1 1.65 µM
COc1ccc(S(=O)(=O)Nc2ccccc2OC)cc1NC(=O)c1cc2ccccc2oc1=O 6.56 µM
COc1ccccc1NS(=O)(=O)c1cccc(NC(=O)c2cc3ccccc3oc2=O)c1 4.65 µM
